Data from PubChem BioAssay.
The source made the active and inactive calls.

Legend:
Albumin (Bos taurus) = Albumin (Bos taurus) (UniProt P02769); experiment: bovine serum albumin binders on microarray, profiling panel, artefact control for SMM control protein annotation, biochemical, small-molecule microarray, Alexa647 label, 635/667 nm fluorescence (AID 1118); conditions: BSA-A647 binding, fluorescence 635 nm, higher = more signal;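 also: score merges 667 nm emission intensity and signal-to-noise per printed compound spot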
[1] = small-molecule microarray binders of probe aXIP, primary screen, biochemical, NeuroSMM set, 635/667 nm fluorescence (AID 1119); conditions: higher = more signal, called active from +8 up or from −8 down;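 also: probe is the protein aXip251-270 applied at 1 µg/mL to compound-printed slides; binding of probe to printed compounds measured as 667 nm fluorescence plus signal to noise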
[2] = small-molecule binders of probe aNOTCH3, primary screen, biochemical, small-molecule microarray, 635/667 nm fluorescence (AID 1120); conditions: higher = more signal;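 also: probe is a biotin-tagged antibody raised against NOTCH3 rather than NOTCH3 protein; score merges spot fluorescence near 667 nm with spot signal to noise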
[3] = small-molecule binders of probe aNOTCH2, primary screen, biochemical, small-molecule microarray, 635/667 nm fluorescence (AID 1121); conditions: higher = more signal;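 also: score merges feature fluorescence read at 667 nm with its signal to noise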
[4] = target: Carbonic anhydrase 2 (Homo sapiens) (UniProt P00918); experiment: CAII small-molecule binders, profiling panel, biochemical, small-molecule microarray, Alexa647-labelled CAII (AID 1122); conditions: CAII-A647 binding fluorescence, higher = more signal
[5] = COS7 lysate on small-molecule microarray, probe aHis, 635 nm (AID 1123); conditions: COS7 cell lysate, fluorescence, higher = more signal;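 also: z-score combines 667nm fluorescence intensity with signal-to-noise per printed compound spot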
[6] = compound binding in COS7 lysate, probe aLAP1, primary screen, cell lysate, small-molecule microarray (AID 1124); conditions: probe aLAP1, fluorescence, higher = more signal;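 also: lysate comes from COS7 cells expressing LAP1 and is applied at 0.3 µg/mL; score merges spot fluorescence near 667 nm with signal-to-noise over triplicate slides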
Sam68 (KHDRBS1) = experiment: Sam68 small-molecule binders, primary screen, biochemical, small-molecule microarray, 635 nm fluorescence (AID 1125); conditions: small-molecule microarray binding, higher = more signal;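 also: score merges 667 nm channel intensity with signal to noise over triplicate slides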
[7] = system: Chordin-like protein 2 (CHRDL2); experiment: CHRDL2 small-molecule binders, primary screen, biochemical, small-molecule microarray, 635 nm fluorescence (AID 1126); conditions: small-molecule microarray binding, fluorescence 635 nm; higher = more signal;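 also: printed compound slides probed with Chrdl2 protein at 4 µg/mL for 1 h at 4 C; score merges 667 nm emission intensity with signal to noise over three replicate slides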
[8] = target: Concanavalin-A (Canavalia ensiformis) (UniProt P02866); experiment: ConA small-molecule binders, primary screen, artefact control for SMM control protein annotation, biochemical, small-molecule microarray, Alexa647 label, 635 nm (AID 1127); conditions: ConA-A647 binding fluorescence, higher = more signal;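 also: z combines 667 nm emission intensity with signal-to-noise across three replicate slides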
[9] = anti-His antibody binders, primary screen, artefact control for SMM control protein annotation, biochemical, small-molecule microarray, 635 nm fluorescence (AID 1128); conditions: anti-His Alexa647 antibody binding, higher = more signal;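 also: score merges feature fluorescence with signal-to-noise for each printed compound spot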
[10] = system: Human papillomavirus type 1a E7 protein (residues 1-88); experiment: HPV1a E7 small-molecule binders, primary screen, biochemical, small-molecule microarray, residues 1-88, 635 nm (AID 1129); conditions: small-molecule microarray binding, fluorescence 635 nm; higher = more signal
[11] = target: Focal adhesion kinase 1 (Homo sapiens) (UniProt Q05397); experiment: small-molecule microarray binders of FAK, primary screen, biochemical, 635/667 nm fluorescence, BSA, DTT (AID 1130); conditions: PTK2 binding, 635 nm fluorescence, higher = more signal;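 also: composite of spot emission at 667 nm and signal to noise over triplicate slides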
[12] = system: Fibrinogen (Alexa647-labelled); experiment: fibrinogen binders on compound microarrays, profiling panel, artefact control for SMM control-protein annotation, biochemical, small-molecule microarray, 635/667 nm fluorescence (AID 1131); conditions: fibrinogen-A647 binding fluorescence, higher = more signal;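 also: z-score merges 667 nm fluorescence with per-spot signal-to-noise over triplicate slides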
[13] = target: Follistatin (Homo sapiens) (UniProt P19883); experiment: follistatin binders on small-molecule microarrays, primary screen, biochemical, small-molecule microarray, 635/667 nm fluorescence (AID 1132); conditions: FST binding, 635 nm fluorescence, higher = more signal
[14] = target: Fibroblast growth factor 2 (Homo sapiens) (UniProt P09038); experiment: FGF2 binders on small-molecule microarrays, primary screen, biochemical, small-molecule microarray, 635/667 nm fluorescence (AID 1133); conditions: small-molecule microarray binding, FGF2, fluorescence 635/667; higher = more signal
[15] = mitochondrial membrane potential change in A549 cells, profiling panel, cell-based, JC-1 fluorescence, basal, 24 h, 100 nL (AID 1138); conditions: higher = more signal;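 also: A549 lung adenocarcinoma cells under basal conditions with no added stimulus; test concentration not given here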
Lefty1 = Lefty1 binders on small-molecule microarrays, primary screen, biochemical, small-molecule microarray, 635/667 nm fluorescence (AID 1139); conditions: small-molecule microarray binding, fluorescence 635/667; higher = more signal
[16] = system: wheat germ agglutinin (Triticum aestivum), Alexa647-labelled; experiment: wheat germ agglutinin binders on compound microarrays, profiling panel, artefact control for SMM control-protein annotation, biochemical, small-molecule microarray, 635/667 nm fluorescence (AID 1140); conditions: WGA-A647 binding, 635 nm fluorescence, higher = more signal;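 also: score merges 667 nm feature emission with signal to noise over triplicate slides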
[17] = target: Luciferin 4-monooxygenase (Photinus pyralis) (UniProt P08659); experiment: firefly luciferase enzyme inhibitors, primary screen, biochemical, luminescence, purified enzyme, 2006 set (AID 1141); conditions: SteadyGlo luminescence, 30 min, higher = more signal, called active from +8 up or from −8 down;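 also: cell-free assay with purified firefly luciferase at 100 ng per well in PBS; test concentration not given here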
Luciferin 4-monooxygenase (Photinus pyralis), sequence (P08659 whole entry, looked up): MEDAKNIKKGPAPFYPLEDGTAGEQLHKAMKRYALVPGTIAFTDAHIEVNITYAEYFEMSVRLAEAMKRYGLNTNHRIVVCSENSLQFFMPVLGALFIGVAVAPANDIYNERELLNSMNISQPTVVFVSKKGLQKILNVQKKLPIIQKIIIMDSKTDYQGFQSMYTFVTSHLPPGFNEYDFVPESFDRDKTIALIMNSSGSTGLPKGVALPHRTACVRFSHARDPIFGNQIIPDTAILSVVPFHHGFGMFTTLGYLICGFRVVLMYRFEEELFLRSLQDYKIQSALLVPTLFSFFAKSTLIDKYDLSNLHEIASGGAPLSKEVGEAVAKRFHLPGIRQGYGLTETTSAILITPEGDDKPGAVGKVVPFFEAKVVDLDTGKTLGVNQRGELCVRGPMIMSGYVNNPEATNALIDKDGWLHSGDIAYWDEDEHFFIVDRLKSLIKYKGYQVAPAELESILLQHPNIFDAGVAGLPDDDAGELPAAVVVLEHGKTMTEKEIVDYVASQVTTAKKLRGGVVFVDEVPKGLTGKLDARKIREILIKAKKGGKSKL

Concanavalin-A (Canavalia ensiformis), sequence (P02866 whole entry, looked up): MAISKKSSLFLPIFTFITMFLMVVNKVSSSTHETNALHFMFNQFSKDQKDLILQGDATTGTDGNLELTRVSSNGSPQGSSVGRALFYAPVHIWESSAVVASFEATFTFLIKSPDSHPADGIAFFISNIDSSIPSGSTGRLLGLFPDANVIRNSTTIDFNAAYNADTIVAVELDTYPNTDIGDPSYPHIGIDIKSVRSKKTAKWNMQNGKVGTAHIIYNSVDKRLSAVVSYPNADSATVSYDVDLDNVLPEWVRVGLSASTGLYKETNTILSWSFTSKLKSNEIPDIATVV
Focal adhesion kinase 1 (Homo sapiens), sequence (Q05397 whole entry, looked up): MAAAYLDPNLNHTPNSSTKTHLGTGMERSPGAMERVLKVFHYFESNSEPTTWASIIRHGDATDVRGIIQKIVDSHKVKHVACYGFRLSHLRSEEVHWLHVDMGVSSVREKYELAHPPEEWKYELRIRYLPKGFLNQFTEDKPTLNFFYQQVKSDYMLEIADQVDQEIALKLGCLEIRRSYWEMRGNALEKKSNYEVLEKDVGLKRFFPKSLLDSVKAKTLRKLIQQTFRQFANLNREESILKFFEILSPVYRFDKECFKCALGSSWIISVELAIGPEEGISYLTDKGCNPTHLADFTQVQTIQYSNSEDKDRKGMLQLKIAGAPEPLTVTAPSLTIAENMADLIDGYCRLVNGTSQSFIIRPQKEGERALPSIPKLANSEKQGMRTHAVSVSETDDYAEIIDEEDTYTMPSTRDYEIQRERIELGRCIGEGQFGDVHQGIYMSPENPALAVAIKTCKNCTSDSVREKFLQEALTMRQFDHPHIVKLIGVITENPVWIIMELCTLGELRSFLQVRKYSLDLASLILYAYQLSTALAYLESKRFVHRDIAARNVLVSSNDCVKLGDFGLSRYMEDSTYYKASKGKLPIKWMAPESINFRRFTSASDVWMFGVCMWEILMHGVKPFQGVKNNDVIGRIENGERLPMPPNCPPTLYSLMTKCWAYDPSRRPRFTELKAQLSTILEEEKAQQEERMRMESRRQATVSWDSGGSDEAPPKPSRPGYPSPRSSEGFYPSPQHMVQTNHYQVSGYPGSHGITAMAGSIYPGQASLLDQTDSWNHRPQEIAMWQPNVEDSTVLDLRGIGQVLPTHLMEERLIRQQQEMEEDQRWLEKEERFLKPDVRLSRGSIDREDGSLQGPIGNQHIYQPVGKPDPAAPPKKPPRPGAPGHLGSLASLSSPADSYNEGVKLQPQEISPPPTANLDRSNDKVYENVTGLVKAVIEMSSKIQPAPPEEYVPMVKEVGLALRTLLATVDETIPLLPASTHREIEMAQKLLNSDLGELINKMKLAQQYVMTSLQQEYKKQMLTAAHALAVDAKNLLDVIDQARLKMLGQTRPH
Albumin (Bos taurus), sequence (P02769 whole entry, looked up): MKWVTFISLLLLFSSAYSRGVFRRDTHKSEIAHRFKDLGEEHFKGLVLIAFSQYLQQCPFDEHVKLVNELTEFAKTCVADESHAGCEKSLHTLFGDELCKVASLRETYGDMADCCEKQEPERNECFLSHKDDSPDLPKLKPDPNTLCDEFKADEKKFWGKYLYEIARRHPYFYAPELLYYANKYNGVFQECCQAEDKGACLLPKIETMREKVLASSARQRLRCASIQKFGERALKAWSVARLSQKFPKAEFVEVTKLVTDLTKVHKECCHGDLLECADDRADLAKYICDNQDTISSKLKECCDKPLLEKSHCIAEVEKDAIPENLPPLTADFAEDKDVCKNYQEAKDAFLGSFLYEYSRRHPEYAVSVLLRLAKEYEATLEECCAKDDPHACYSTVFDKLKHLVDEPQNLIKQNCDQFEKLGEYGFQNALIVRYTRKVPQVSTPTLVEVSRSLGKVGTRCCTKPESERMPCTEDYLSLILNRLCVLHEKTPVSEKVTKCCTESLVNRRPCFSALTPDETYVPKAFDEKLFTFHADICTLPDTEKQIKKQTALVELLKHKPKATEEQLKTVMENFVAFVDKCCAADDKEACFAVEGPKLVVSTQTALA
Follistatin (Homo sapiens), sequence (P19883 whole entry, looked up): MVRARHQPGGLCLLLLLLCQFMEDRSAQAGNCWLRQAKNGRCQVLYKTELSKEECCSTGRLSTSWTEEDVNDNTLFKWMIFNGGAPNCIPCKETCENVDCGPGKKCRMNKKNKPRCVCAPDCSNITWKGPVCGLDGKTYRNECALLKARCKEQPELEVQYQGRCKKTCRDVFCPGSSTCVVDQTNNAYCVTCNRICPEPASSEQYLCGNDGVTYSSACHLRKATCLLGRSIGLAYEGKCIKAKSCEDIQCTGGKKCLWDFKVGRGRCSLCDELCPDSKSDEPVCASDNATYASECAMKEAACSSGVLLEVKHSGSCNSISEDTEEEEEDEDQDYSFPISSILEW
Fibroblast growth factor 2 (Homo sapiens), sequence (P09038 whole entry, looked up): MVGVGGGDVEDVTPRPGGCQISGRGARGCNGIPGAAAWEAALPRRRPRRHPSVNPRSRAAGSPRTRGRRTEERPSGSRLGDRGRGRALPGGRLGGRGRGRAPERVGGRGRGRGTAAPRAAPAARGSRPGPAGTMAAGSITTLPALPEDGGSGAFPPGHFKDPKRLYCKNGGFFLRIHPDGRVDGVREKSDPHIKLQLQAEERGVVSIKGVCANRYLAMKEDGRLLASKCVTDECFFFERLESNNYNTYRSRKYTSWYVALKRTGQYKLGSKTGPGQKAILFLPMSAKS

Structure (SMILES) | composite z-score (Albumin (Bos taurus)) | composite Z-score [1] | composite z-score [2] | composite z-score [3] | composite z-score [4] | composite z-score [5] | composite z-score [6] | composite z-score (Sam68 (KHDRBS1)) | composite z-score [7] | composite z-score [8] | composite z-score [9] | composite z-score [10] | composite z-score [11] | composite z-score [12] | composite z-score [13] | composite z-score [14] | z-score [15] | composite z-score (Lefty1) | composite z-score [16] | z-score [17]
CO[C@H]1O[C@H](CO)[C@@H](OC(=O)Nc2ccccc2)[C@H](OC(=O)Nc2ccccc2)[C@@H]1OC(=O)Nc1ccccc1 | 0.809 | -0.0073 (inactive) | 0.289 | -0.0847 | 0.824 | 1.29 | 0.947 | 1.3 | 0.136 | 1.12 | 0.865 | 1.25 | 0.806 | 1.01 | 1.3 | 0.412 | -0.115 | 0.464 | 0.833 | 0.713 (inactive)
O=C1OCCC/C=C\[C@H]2OC34C=CCN(Cc5ccccc5)C(=O)[C@H]3N(CCCO)C(=O)[C@@H]4C12 (stereo not given in full) | -0.937 | 0.581 (inactive) | -0.327 | -0.104 | 0.948 | -0.861 | 1.59 | -0.374 | -1.79 | -1.53 | -0.14 | -0.496 | -0.66 | -1.64 | -1.29 | -1.08 | 1.26 | -1.28 | -0.443 | -1.26 (inactive)
COc1ccc(CCNC(=O)[C@@H]2c3ccccc3C(=O)N(Cc3ccccc3Cl)[C@H]2c2ccc(CO)cc2)cc1 | 0.0645 | -0.145 (inactive) | -0.0647 | -0.0712 | 0.363 | 1.47 | 0.0463 | 0.579 | -0.014 | 0.207 | 0.218 | 1.14 | 0.224 | 0.435 | 0.495 | 0.187 | 2.4 | -0.0833 | 0.261 | -0.745 (inactive)
O=C1NC(=O)C2C1C=CC(C(O)c1cccs1)N2Nc1ccc(Cl)cc1Cl (stereo not given) | 0.165 | -0.196 (inactive) | 0.267 | 0.181 | 0.723 | 1.03 | 0.293 | -0.374 | -0.352 | -0.376 | 0.541 | -0.443 | -0.0686 | -0.868 | -0.222 | -0.534 | -0.384 | -0.245 | 0.22 | -1.64 (inactive)
CCCCC(CC)C(O)C1C=CC2C(=O)N(Cc3ccccc3)C(=O)C2N1n1cnnc1 (stereo not given) | 0.0178 | 0.0835 (inactive) | 0.0116 | -0.126 | 0.424 | 0.262 | -0.192 | 0.26 | -0.353 | 0.273 | 0.544 | 0.541 | 1.57 | 0.107 | 0.539 | -0.504 | -0.423 | 0.0981 | 0.616 | 0.758 (inactive)
CC(C)C(CO)N1C(=O)[C@@H]2C3C(=O)OCCC/C=C\[C@H]3OC23C=CCN(CCN2CCOCC2)C(=O)[C@@H]13 (stereo not given in full) | 0.692 | -0.298 (inactive) | -0.21 | -0.0928 | 0.463 | -0.301 | 0.395 | -0.362 | -0.254 | -0.724 | -0.92 | -1.54 | -0.0582 | -0.0904 | 0.113 | 0.164 | -0.835 | 0.579 | -1.24 | -0.519 (inactive)
COc1cc(Br)cc(C(O)C2C=CC3C(=O)N(C)C(=O)C3N2N2CCCCC2)c1OC (stereo not given) | 0.435 | 1.94 (inactive) | -0.165 | -0.0708 | 0.707 | 1.28 | 0.112 | -0.309 | -1.39 | 0.18 | 0.286 | 0.665 | 0.446 | -0.83 | -1.02 | -1.38 | -0.85 | -1.12 | -0.0965 | -0.141 (inactive)
NCCCCCCNC(=O)[C@@H]1C[C@@H]2C(=O)NCC(=O)N2[C@@H]1c1ccc(O)cc1 | 0.741 | 0.706 (inactive) | -0.232 | -0.124 | 0.4 | 0.738 | 0.0946 | 1.28 | 1.17 | 1.17 | 1.2 | 1.14 | 0.183 | 0.971 | 1.46 | 1.62 | -0.614 | 1.63 | 0.846 | 1.14 (inactive)
COCCOC(=O)N1C(=O)[C@@]2(c3cc(C#CCC(C(=O)OC)C(=O)OC)ccc31)[C@H](C(=O)N1CCN(c3ncccn3)CC1)[C@H]1C(=O)O[C@H](c3ccccc3)[C@H](c3ccccc3)N1[C@@H]2c1ccccc1OCCO | -0.503 | -0.444 (inactive) | 0.176 | -0.147 | 0.347 | 0.928 | 0.698 | 1.29 | 1.09 | 1.13 | 1.02 | 1.2 | 0.467 | 0.997 | 1.38 | 1.29 | -0.835 | 1.54 | 0.755 | -0.291 (inactive)
CC(CO)N1C(=O)[C@@H]2C3C(=O)OCCC/C=C\[C@H]3OC23C=CCN(C(C)(C)C)C(=O)[C@@H]13 (stereo not given in full) | -0.757 | -0.483 (inactive) | -0.103 | -0.167 | 0.872 | 0.295 | 0.198 | -0.0677 | -0.184 | 0.0099 | -0.286 | -0.615 | -0.05 | -0.47 | 0.122 | -0.0209 | -0.0344 | 0.476 | -0.452 | -0.562 (inactive)
C=C(C(=O)CC[C@@H](OC(=O)c1cccnc1)c1ccccc1OCCO)C(C)C | 0.116 | 0.59 (inactive) | 0.0909 | -0.092 | 0.638 | 0.206 | 1.51 | 0.489 | 0.411 | -0.67 | -0.242 | 0.131 | -0.0995 | 0.0673 | 0.719 | 0.647 | -0.102 | 1.23 | 0.486 | -0.484 (inactive)
